Test results published in PubChem BioAssay.
Activity calls are given as the source filed them. Unless noted, no rule for the calls is given here.

Columns and labels:
[1] = signal quenchers or enhancers, Cy5 substrate/SSB – biochemical, NIH Clinical Collection, E. coli SSB, artefact control for HCV NS3 helicase inhibitor project (AID 743268); conditions: Cy5-oligo bound E. coli SSB, fluorescence interference
[2] = test system: Hepatitis C virus NS3 helicase; experiment: blockers of NS3h binding to DNA – biochemical, fluorescence polarization, NIH Clinical Collection, primary screen (AID 743270); conditions: NS3 helicase binding to Cy5-dT15 DNA, stronger effect = higher value, concentration not given here
[3] = molecular target: Single-stranded DNA-binding protein (Escherichia coli (strain K12)) (UniProt P0AGE0); experiment: SSB-ssDNA binding inhibitors – biochemical, fluorescence polarization, NIH Clinical Collection, counter-screen for HCV NS3 helicase inhibitor project (AID 743271; in the data active = inhibition above about 28%); conditions: E. coli SSB-DNA binding, stronger effect = higher value, concentration not given here
[4] = compounds distorting NS3 helicase fluorescence signal – biochemical, NIH Clinical Collection, artefact control for HCV NS3 helicase inhibitor project (AID 743272); conditions: fluorescence interference counterscreen, HCV NS3 helicase assay; stronger effect = lower value;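 also: HCV NS3 helicase with a Cy5 labelled single stranded DNA probe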
[5] = test system: Neuropilin-2 / VEGF-C interaction (human); experiment: small molecules blocking Neuropilin-2/VEGF-C interaction – biochemical, microplate binding format, z-score (AID 743281); conditions: microplate NRP2/VEGF-C binding assay; stronger effect = lower value
[6] = Wnt pathway potentiators raising nuclear beta-catenin – imaging, WNT3A-conditioned medium, mouse C2C12, NPC library, primary screen (AID 1117326; in the data active = nuclear beta-catenin stimulation mostly above about 4.2%, no sharp cut-off; inactive = mostly below about 10%); conditions: stronger effect = higher value
[7] = stimulators of insulin release from INS-1E, primary screen, cell-based, 5 mM glucose, NPC library (AID 1117329;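 active = compound raises insulin release from rat beta cells at 5 mM glucose, no numeric limit stated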); conditions: rat INS-1E insulin secretion, at 10 µM, stronger effect = higher value
[8] = growth inhibition of GSK3B-pretreated HCT116 cells – cell-based, CellTiter-Glo, 0.2 to 20 µM (AID 1117336;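 active = compounds lowering colon cancer cell viability after pretreatment blocking the GSK3B kinase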); conditions: HCT116 viability after GSK3B inhibitor, at 20 µM, stronger effect = higher value
[9] = inhibition of endothelial tube formation, primary screen, imaging, VEGF stimulated, CD31 staining, tube area, NPC library (AID 1117340;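 active = compound that reduces growth-factor-driven endothelial tube area in a mixed cell culture, no cutoff stated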); conditions: VEGF-stimulated ADSC/ECFC co-culture, at 10 µM, stronger effect = higher value
[10] = GLP1 release stimulators, primary, NCI-H716, NPC library (AID 1117341;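 active = compound raises GLP1 secretion from the human gut endocrine cells, with no numeric limit stated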); conditions: NCI-H716 cells, at 10 µM, stronger effect = higher value
[11] = HCT116 colon cancer cell growth inhibition, primary screen, CellTiter-Glo luminescence, NPC library (AID 1117342;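 active = compounds that lower survival of HCT116 colon cancer cells in the luminescence readout, no numeric limit stated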); conditions: at 20 µM (top of the series)
[12] = reduced SW480 viability measured with CellTiter-Glo, NPC library, primary (AID 1117343;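 active = compounds that lower viability of the colon cancer cells in the luminescence readout, with no numeric limit stated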); conditions: CellTiter-Glo luminescence; at 20 µM (top of the series)
[13] = NPC library primary testing for decreased DLD-1 cell viability via CellTiter-Glo (AID 1117346;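 active = compounds that lower survival of DLD-1 colon cancer cells in the luminescence readout, no cutoff given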); conditions: DLD-1 viability, CellTiter-Glo luminescence; at 20 µM (top of the series)
[14] = test system: Hepatitis C virus NS3 helicase; experiment: blockers of NS3h binding to ssDNA – biochemical, fluorescence polarization, LOPAC1280 library, primary screen (AID 687035; in the data active = inhibition above about 37%); conditions: Purified HCV NS3 helicase, Cy5-dT15 ssDNA binding fluorescence polarization; stronger effect = higher value; concentration not given here
[15] = compounds altering Cy5-DNA-NS3h complex signal – biochemical, LOPAC1280, artefact control for HCV NS3 helicase inhibitor project (AID 687037); conditions: Cy5-DNA-NS3h complex fluorescence interference counterscreen

COc1cccc2c1C(=O)c1c(O)c3c(c(O)c1C2=O)C[C@@](O)(C(=O)CO)C[C@@H]3O[C@H]1C[C@H](N)[C@H](O)[C@H](C)O1
inactive: inhibition [2] 7.52% | z-score [5] 0.436 | nuclear beta-catenin stimulation ([6]; at 10 µM) 28.9% | insulin secretion stimulation [7] 4% | viability decrease [8] -114% | GLP1 secretion stimulation [10] 3% | inhibition of viability [11] 40.6%
27.7%: nuclear beta-catenin stimulation ([6]; stimulation, at 2 µM)
active: fluorescence ratio [1] 0.07 | inhibition [3] 90% | fluorescence ratio [4] 0.4 | tube area decrease [9] 22.7% | viability decrease (inhibition) [12] 99.3% | viability decrease (inhibition) [13] 82.4%

Cc1cccc(C)c1OCC(C)N (stereo unspecified)
2.4%: nuclear beta-catenin stimulation ([6]; stimulation, at 2 µM)
inactive: inhibition [14] -2% | fluorescence ratio (interference) [15] 1 | fluorescence ratio [1] 1.06 | inhibition [2] -4.09% | inhibition [3] -4.29% | fluorescence ratio [4] 1.04 | nuclear beta-catenin stimulation ([6]; at 10 µM) 1.9% | insulin secretion stimulation [7] 4.3% | viability decrease [8] 3.4% | tube area decrease [9] -2% | GLP1 secretion stimulation [10] -4.1% | inhibition of viability [11] 5.27% | viability decrease (inhibition) [12] -7.7% | viability decrease (inhibition) [13] 4.3%

NS(=O)(=O)c1cc(C(=O)O)c(NCc2ccco2)cc1Cl
inactive: fluorescence ratio [1] 0.95 | fluorescence ratio [4] 0.89 | nuclear beta-catenin stimulation ([6]; at 10 µM) 0.5% | insulin secretion stimulation [7] -2% | viability decrease [8] -10.1% | tube area decrease [9] 13% | GLP1 secretion stimulation [10] 0.9% | inhibition of viability [11] -10.4% | viability decrease (inhibition) [12] -18% | viability decrease (inhibition) [13] -1.6%
1.3%: nuclear beta-catenin stimulation ([6]; stimulation, at 2 µM)

COc1ccc(CC2c3cc(OC)c(OC)cc3CC[N+]2(C)CCC(=O)OCCCCCOC(=O)CC[N+]2(C)CCc3cc(OC)c(OC)cc3C2Cc2ccc(OC)c(OC)c2)cc1OC (stereo unspecified)
inactive: fluorescence ratio [1] 1.03 | inhibition [2] -1.09% | inhibition [3] 1.97% | fluorescence ratio [4] 1.02 | outcome [5] | nuclear beta-catenin stimulation ([6]; at 10 µM) 21.5% | insulin secretion stimulation [7] 13.1% | GLP1 secretion stimulation [10] -3% | inhibition of viability [11] 6.9%
0.3%: nuclear beta-catenin stimulation ([6]; stimulation, at 2 µM)
active: viability decrease [8] 65.7% | tube area decrease [9] 44.4% | viability decrease (inhibition) [12] 81.7% | viability decrease (inhibition) [13] 51.9%

CC[C@@]1(O)C(=O)OCc2c1cc1n(c2=O)Cc2cc3c(CN(C)C)c(O)ccc3nc2-1
active: nuclear beta-catenin stimulation ([6]; at 10 µM) 55.8% | viability decrease [8] 61.2% | tube area decrease [9] 107% | inhibition of viability [11] 52.2% | viability decrease (inhibition) [12] 75% | viability decrease (inhibition) [13] 67.8%
20.6%: nuclear beta-catenin stimulation ([6]; stimulation, at 2 µM)
inactive: fluorescence ratio [1] 1.05 | inhibition [2] 1.98% | inhibition [3] 3.75% | fluorescence ratio [4] 1.02 | z-score [5] 1.52 | insulin secretion stimulation [7] 0.5% | GLP1 secretion stimulation [10] -4.3%

CC(=O)NS(=O)(=O)c1ccc(N)cc1
inactive: fluorescence ratio [1] 1.03 | inhibition [2] -5% | inhibition [3] -5.05% | fluorescence ratio [4] 1.01 | nuclear beta-catenin stimulation ([6]; at 10 µM) -0.3% | insulin secretion stimulation [7] -1.9% | viability decrease [8] -5.2% | tube area decrease [9] 14.5% | GLP1 secretion stimulation [10] -1.7% | inhibition of viability [11] 1.2% | viability decrease (inhibition) [12] -3.2% | viability decrease (inhibition) [13] -1.3%
-0.1%: nuclear beta-catenin stimulation ([6]; stimulation, at 2 µM)
